The source of these data is the supplement of paper PMC11219838.

The structures appear in SMILES notation. Unmarked numbers belong to inactive results.

The subject of the experiment is Ditylenchus dipsaci. Put plainly: proportion of mobile D. dipsaci (mixed stage) relative to DMSO control (fraction of DMSO control); higher = more viable, less nematicidal, active = 0.86 or less; extreme values may be limits of the assay. Conditions: 60 µM; 5 days; temperature: 20 °C. A digest of the protocol:
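Mobility values are relative to DMSO controls and are averages of two biological replicates. For each well of a 96-well plate, about 20 D. dipsaci worms, grown on pea plants in Gamborg B-5 agar and funnel-extracted into water, were dispensed in distilled water. Plates received pinned compound at 60 µM final with 0.6% v/v DMSO and were sealed and shaken at 200 rpm for 5 days at 20 °C before 2 µL 1 M NaOH was added and mobile worms were scored by microscope.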
On to `Cc1ccccc1-c1nnc(SCC(=O)Nc2cc(C(F)(F)F)ccc2N2CCOCC2)o1`, for which the “proportion of mobile D. dipsaci” value is 1.
On to `CCOc1ccccc1-c1nnc(SCC(=O)NC(C)CC)o1` (configuration not stated), for which the “proportion of mobile D. dipsaci” value was 1.
As for `Cc1ccccc1-c1noc(COc2ccccc2)n1`, the “proportion of mobile D. dipsaci” value was 1.
For the compound `O=C(Nc1ccccc1-c1nc(-c2ccncc2)no1)c1cccc(Cl)c1`, the “proportion of mobile D. dipsaci” value is 1.
Regarding `N#Cc1ccccc1CSc1nnc(-c2ccco2)o1`, the “proportion of mobile D. dipsaci” value was 1.
Turning to `Cc1cc(OCc2nc(-c3cccnc3)no2)c(C)cc1Br`, the “proportion of mobile D. dipsaci” value was 1.
With `CCCCc1nc(-c2ccc(-c3ccc(C)cc3)nc2OC)no1`, the “proportion of mobile D. dipsaci” value is 1.
`Nc1nc(CSc2nnc(-c3ccccc3)o2)cs1`: the “proportion of mobile D. dipsaci” value was 1.
As for `Clc1ccccc1-c1noc(-c2ccccc2Cl)n1`, the “proportion of mobile D. dipsaci” value is 1.
The result for `Cc1ccc(-c2noc(-c3cc(C)cc(C)c3)n2)cc1` reads 1; that for `COC(=O)CSc1nnc(-c2ccc(C(C)(C)C)cc2)o1`, 1; that for `Clc1ccc(-c2nc(C3CCCCC3)no2)cc1`, 1.
`CC(C)(C)C(=O)CSc1nnc(-c2ccc(Cl)cc2Cl)o1`: the “proportion of mobile D. dipsaci” value is 1.
With `CC(=O)Nc1ccc(C(=O)CSc2nnc(-c3cccc(Br)c3)o2)cc1`, the “proportion of mobile D. dipsaci” value was 1.
For the compound `C=CCSc1nnc(-c2ccc(Br)cc2)o1`, the “proportion of mobile D. dipsaci” value was 0.85 (active).
Then `CCc1nc(-c2ccc(-c3ccccc3)nc2OC)no1`, with 1; and `CC1CCN(C(=O)CSc2nnc(-c3cccc(Cl)c3)o2)CC1`, with 1.
As for `c1coc(-c2nc(-c3cccs3)no2)c1`, the “proportion of mobile D. dipsaci” value is 1.
As for `CCOc1cc(-c2nc(-c3ccc(C)nc3OCC)no2)cc(OCC)c1OCC`, the “proportion of mobile D. dipsaci” value is 1.
Then `O=C(CSc1nnc(-c2ccccc2)o1)OCc1ccccc1`, with 1.
`Cc1ccc(-c2noc(-c3ccc(C)cc3)n2)cc1`: the “proportion of mobile D. dipsaci” value is 1.
With `COc1ccc(-c2nnc(SCc3csc(N)n3)o2)cc1`, the “proportion of mobile D. dipsaci” value is 1.
Then `CCc1ccc(NC(=O)CSc2nnc(-c3ccco3)o2)cc1`, with 1.
With `COc1ccc(Cl)cc1NC(=O)CSc1nnc(-c2ccc(Br)cc2)o1`, the “proportion of mobile D. dipsaci” value was 1.
Then `Cc1ccc(C)c(OCc2nc(-c3cccnc3)no2)c1`, with 1.
For `COc1ccc(OC(C)c2nc(-c3cccnc3)no2)cc1` (configuration not stated), the “proportion of mobile D. dipsaci” value was 1.
Turning to `COc1nc(C)ccc1-c1noc(-c2ccc(F)cc2)n1`, the “proportion of mobile D. dipsaci” value was 1.
In the case of `COc1ccccc1NC(=O)CSc1nnc(-c2ccc(Cl)cc2)o1`, the “proportion of mobile D. dipsaci” value was 1.
Turning to `Cc1cc(Br)ccc1OCc1nc(-c2ccncc2)no1`, the “proportion of mobile D. dipsaci” value is 1.
Consider `Clc1ccc(SCc2nc(-c3ccccn3)no2)cc1`, for which the “proportion of mobile D. dipsaci” value is 1.
As for `COc1ccc(-c2nnc(SCC(=O)Nc3ccc(Br)cc3C)o2)cc1`, the “proportion of mobile D. dipsaci” value was 0.667 (active).
Regarding `O=C(CSc1nnc(-c2ccccc2Cl)o1)Nc1ccc(F)cc1`, the “proportion of mobile D. dipsaci” value is 1.
For the compound `Cc1cc(OCc2nc(-c3cccnc3)no2)c(C)c(C)c1Br`, the “proportion of mobile D. dipsaci” value was 1.
Consider `CC(Sc1nnc(-c2ccc(C(C)(C)C)cc2)o1)C(=O)Nc1nccs1` (configuration not stated), for which the “proportion of mobile D. dipsaci” value was 1.
As for `O=C(CSc1nnc(-c2ccc(Cl)cc2)o1)Nc1nccs1`, the “proportion of mobile D. dipsaci” value is 1.
As to `Clc1ccc(OCc2nc(-c3ccccc3)no2)c(Br)c1`, the “proportion of mobile D. dipsaci” value is 1.
The result for `Cc1ccc(-c2nnc(SCc3ccccc3C)o2)cc1` reads 1.
